Several values for one entry are separate records, joined by “and”; a condition that tells them apart may be missing. Identical values can stand only once. Inconclusive results are not listed. A structure can be active in one record and inactive in another. Activity calls are given as the source filed them. Unless noted, calls follow the shape of the dose curve; as a rule, active = well fitted curve in the direction sought with a large enough effect; inconclusive = small, poorly fitted or top-dose-only effect, or another doubt; inactive = no such curve, though single readings can be large; an effect the other way counts as inactive or inconclusive.
Key:
[1] = target: Cytochrome P450 1A2 (Homo sapiens) (UniProt P05177); experiment: p450-cyp1a2 (AID 410; calls by dose curve; also: potency is read from the fitted curve at half-maximal effect;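 as to activity change, negative = inhibition: -100% = full effect of reference inhibitor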)
Sequence of Cytochrome P450 1A2 (Homo sapiens) (P05177 whole entry, looked up): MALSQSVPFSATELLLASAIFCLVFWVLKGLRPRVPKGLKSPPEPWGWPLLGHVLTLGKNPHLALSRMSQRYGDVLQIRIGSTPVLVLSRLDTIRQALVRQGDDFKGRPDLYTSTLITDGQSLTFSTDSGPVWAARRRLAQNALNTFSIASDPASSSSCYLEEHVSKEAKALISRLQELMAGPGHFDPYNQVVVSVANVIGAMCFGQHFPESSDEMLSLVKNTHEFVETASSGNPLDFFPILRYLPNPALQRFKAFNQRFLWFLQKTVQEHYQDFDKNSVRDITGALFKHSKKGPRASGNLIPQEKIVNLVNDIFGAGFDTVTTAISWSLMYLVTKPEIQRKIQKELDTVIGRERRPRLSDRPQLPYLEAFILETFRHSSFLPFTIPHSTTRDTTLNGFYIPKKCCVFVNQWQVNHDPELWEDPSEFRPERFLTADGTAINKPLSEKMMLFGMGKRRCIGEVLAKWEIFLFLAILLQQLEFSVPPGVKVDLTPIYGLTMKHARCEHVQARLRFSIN
Method in brief: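 20nM CYP1A2 with 100uM Luciferin-ME (at Km) in 100mM KPO4; compound preincubated 10 min, NADPH regeneration added, 60 min at room temperature. Luciferin quantified by luminescence after detection reagent; normalized to 57 uM furafylline.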

[2] = target: Glucocorticoid receptor (Homo sapiens) (UniProt P04150); experiment: GR-EFC Redistribution (AID 451; calls by dose curve; also: potency is read from the fitted curve at half-maximal effect); details: CHO-K1 GR-EFC translocation, beta-gal luminescence, 2 h
Sequence of Glucocorticoid receptor (Homo sapiens) (P04150 whole entry, looked up, the tested form may be a part): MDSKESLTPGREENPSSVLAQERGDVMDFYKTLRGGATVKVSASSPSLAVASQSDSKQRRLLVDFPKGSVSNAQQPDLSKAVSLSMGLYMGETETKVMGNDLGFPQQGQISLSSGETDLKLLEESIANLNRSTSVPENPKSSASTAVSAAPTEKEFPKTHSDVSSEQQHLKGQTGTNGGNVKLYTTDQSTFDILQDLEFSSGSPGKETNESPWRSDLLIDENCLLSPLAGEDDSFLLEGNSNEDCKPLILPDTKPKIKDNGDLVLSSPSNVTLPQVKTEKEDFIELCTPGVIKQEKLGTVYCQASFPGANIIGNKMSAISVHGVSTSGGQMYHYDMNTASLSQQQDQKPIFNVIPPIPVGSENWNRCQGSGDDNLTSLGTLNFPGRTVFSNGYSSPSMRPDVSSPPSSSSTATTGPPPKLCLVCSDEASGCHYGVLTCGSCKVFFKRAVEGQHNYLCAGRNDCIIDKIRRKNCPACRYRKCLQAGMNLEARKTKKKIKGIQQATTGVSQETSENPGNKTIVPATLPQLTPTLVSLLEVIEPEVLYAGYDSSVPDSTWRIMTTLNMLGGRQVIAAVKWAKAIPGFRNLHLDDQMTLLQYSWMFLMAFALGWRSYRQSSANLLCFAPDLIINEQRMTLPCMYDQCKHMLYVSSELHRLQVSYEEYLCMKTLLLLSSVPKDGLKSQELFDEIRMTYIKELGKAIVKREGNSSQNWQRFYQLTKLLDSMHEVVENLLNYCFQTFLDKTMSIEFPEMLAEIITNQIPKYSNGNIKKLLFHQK
Method in brief: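 CHO-K1 cells expressing nuclear EA and GR-ED fragments of b-gal; compounds titrated up to 46 uM final, 2 h at 37 C. GR nuclear translocation read as complemented b-gal luminescence after 1 h RT detection.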

[3] = target: Mitogen-activated protein kinase 10 (Mus musculus) (UniProt Q61831); experiment: JNK3 AlphaScreen Assay (AID 530; active = well fitted curve in either direction with a large enough effect, not every such curve was filed as active;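 also: kinase came from lysate of stimulated human HepG2 cells; signal reports phosphorylation of biotinylated GST-cJun 1-79 at Ser73 with 10 µM ATP; % is scaled to controls: 0 for no effect and ±100 for the full control effect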)
Method in brief: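 Pre-activated (IL-1β/TNFα) JNK3 in HepG2 lysates phosphorylates biotin-GST-cJun(1-79), 10 uM ATP; anti-phospho-cJun(Ser73) AlphaScreen read at room temperature, pH 7.6 Tris buffer. Compounds pre-incubated 15 min as titrations.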

[4] = target: 3',5'-cyclic-AMP phosphodiesterase 4B (Homo sapiens) (UniProt Q07343); experiment: qHTS Assay for Inhibitors of PDE-IV (AID 607; active = well fitted activation curve with a large enough effect in the main read-out, with a control signal flat, not every such curve was filed as active; also: % of control where 0% means no effect)
Sequence of 3',5'-cyclic-AMP phosphodiesterase 4B (Homo sapiens) (Q07343 whole entry, looked up): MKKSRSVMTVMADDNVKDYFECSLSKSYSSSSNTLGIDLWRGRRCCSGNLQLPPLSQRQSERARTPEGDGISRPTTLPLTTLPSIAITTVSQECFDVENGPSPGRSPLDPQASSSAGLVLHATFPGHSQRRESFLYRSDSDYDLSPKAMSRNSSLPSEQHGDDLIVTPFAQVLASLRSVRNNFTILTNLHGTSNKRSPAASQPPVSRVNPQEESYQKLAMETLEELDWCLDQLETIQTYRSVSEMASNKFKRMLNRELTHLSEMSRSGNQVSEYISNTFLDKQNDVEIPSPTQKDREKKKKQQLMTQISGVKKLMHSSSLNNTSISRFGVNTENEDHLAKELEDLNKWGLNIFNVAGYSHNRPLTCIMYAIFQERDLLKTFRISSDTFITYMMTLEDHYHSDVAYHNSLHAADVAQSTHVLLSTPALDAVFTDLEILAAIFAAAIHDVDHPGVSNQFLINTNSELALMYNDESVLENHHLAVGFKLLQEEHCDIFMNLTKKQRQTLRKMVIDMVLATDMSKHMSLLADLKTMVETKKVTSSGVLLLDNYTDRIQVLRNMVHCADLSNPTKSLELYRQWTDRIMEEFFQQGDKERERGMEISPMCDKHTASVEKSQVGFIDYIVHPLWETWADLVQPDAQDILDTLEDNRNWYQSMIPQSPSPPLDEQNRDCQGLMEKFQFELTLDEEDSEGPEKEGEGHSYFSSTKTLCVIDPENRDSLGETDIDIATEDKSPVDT
Method in brief: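 HEK293 ACTOne cells with CNG channel (1000/well), endogenous PDE4; membrane potential dye, compounds up to 22.9 uM final. Fluorescence Ex 535/Em 590; RO 20-1724 (100 uM final) as reference.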

[5] = target: Cytochrome P450 3A4 (Homo sapiens) (UniProt P08684); experiment: qHTS Assay for Activators of Cytochrome P450 3A4 (AID 885); also: nearly all actives have a fitted effect of over 65% in size
Sequence of Cytochrome P450 3A4 (Homo sapiens) (P08684 whole entry, looked up): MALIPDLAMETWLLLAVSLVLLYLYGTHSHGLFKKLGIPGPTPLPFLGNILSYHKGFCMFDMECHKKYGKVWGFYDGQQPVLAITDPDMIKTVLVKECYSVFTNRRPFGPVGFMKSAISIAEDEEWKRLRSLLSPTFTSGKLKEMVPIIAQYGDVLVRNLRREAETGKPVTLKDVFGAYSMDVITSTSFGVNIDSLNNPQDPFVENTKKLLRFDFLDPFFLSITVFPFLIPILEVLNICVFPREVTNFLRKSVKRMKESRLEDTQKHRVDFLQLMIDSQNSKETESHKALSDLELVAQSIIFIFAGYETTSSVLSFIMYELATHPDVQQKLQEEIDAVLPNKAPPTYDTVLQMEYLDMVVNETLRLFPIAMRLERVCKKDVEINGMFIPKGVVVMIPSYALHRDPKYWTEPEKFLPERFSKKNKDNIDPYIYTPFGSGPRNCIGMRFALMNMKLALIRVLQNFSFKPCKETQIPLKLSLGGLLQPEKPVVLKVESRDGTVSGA
Method in brief: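 Human CYP3A4 (20 nM) with Luciferin-PPXE at 25 uM (its KM) in 200 mM KPO4; 10 min compound preincubation, then NADPH regeneration and 60 min reaction at RT. Luciferin read by luminescence; normalized to 57 uM ketoconazole full inhibition.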

[6] = qHTS Assay for Lipid Storage Modulators (AID 1519; calls by dose curve; as to activity change, negative = inhibition: % is scaled to controls: 0 for no effect and ±100 for the full control effect); details: Drosophila S3 cells, BODIPY lipid droplet/cell ratio, laser cytometry, cells loaded with oleic acid; for activity change, negative = inhibition: at 57.5 µM (top of the series)
Method in brief: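 Cells seeded at 5,000 per well were treated with compounds over a concentration series and loaded with oleic acid (400 uM, as added). Lipid droplet fluorescence (488 nm excitation, 500-530 nm channel) was read by laser-scanning cytometry and normalized to 20 uM Triacsin C.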

[7] = target: Ubiquitin carboxyl-terminal hydrolase 1 (Homo sapiens) (UniProt O94782); experiment: Inhibitors of USP1/UAF1: Pilot qHTS (AID 504865);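 also: rhodamine fluorescence freed from ubiquitin-rhodamine substrate followed over time; top concentration of the series differs between compounds; % is scaled to controls: 0 for no effect and ±100 for the full control effect; nearly all actives have a fitted effect of over 35% in size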
Sequence of Ubiquitin carboxyl-terminal hydrolase 1 (Homo sapiens) (O94782 whole entry, looked up): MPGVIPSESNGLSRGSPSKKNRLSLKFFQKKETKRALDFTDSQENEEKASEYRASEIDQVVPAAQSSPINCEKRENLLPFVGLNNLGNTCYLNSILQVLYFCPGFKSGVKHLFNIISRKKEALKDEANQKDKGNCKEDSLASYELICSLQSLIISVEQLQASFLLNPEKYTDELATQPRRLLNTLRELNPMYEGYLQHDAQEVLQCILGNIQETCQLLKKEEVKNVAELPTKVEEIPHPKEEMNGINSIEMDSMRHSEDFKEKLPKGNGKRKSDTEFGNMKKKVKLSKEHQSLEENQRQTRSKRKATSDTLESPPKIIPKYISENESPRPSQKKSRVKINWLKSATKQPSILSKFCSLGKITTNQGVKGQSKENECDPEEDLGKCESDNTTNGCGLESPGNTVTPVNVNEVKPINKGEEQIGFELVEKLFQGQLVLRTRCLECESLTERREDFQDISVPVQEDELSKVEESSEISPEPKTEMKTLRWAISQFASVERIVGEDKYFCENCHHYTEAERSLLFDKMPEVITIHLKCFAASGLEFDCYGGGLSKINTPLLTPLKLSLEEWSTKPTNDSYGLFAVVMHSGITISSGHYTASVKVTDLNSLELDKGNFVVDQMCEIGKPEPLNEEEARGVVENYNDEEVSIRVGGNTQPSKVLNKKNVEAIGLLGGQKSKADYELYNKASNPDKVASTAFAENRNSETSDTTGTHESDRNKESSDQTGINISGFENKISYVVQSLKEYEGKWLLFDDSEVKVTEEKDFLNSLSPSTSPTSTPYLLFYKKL
Method in brief: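 In 50mM HEPES pH 7.8 containing 0.5mM EDTA, 1mM TCEP, 0.1 mg/ml BSA and 0.01% Tween-20, 1nM USP1/UAF1 is exposed to compound for 15 min, then Ub-Rho (150nM final) is added and fluorescence is read over time.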

[8] = target: DNA dC->dU-editing enzyme APOBEC-3G (Homo sapiens) (UniProt Q9HC16); experiment: qHTS for inhibitors of Vif-A3G interactions: Validation (AID 588379); also: 0% is about no effect
Sequence of DNA dC->dU-editing enzyme APOBEC-3G (Homo sapiens) (Q9HC16 whole entry, looked up): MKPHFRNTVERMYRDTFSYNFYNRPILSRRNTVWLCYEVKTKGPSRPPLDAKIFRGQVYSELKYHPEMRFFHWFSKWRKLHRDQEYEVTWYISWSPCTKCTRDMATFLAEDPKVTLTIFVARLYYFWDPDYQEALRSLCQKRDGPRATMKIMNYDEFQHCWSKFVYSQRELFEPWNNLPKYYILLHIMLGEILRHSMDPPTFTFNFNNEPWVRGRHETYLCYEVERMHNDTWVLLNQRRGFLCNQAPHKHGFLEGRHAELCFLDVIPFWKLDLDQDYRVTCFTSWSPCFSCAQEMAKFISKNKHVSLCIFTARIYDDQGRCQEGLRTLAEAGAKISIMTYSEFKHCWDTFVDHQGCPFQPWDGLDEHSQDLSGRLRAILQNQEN
Method in brief: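 HeLa cells stably expressing Vif and A3G-eYFP, 700 cells/well, incubated overnight at 37 deg C, then exposed to compound overnight at 37 deg C. Inhibition of Vif-mediated degradation read as increased yellow fluorescence (Ex 488/Em 500-530) by laser-scanning cytometry.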

[9] = system: Zika virus NS2B-NS3 protease; experiment: Primary screen GU AMC qHTS for Zika virus inhibitors (AID 1347154);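 also: 0% = no-inhibitor control and -100% = no-enzyme control; nearly all actives have a fitted effect of over 70% in size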
Method in brief: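 Unlinked Zika NS2B hydrophilic domain–NS3 protease complex at 25 nM in 10 mM Tris-HCl pH 8.0, 0.01% Tween 20, with an AMC peptide substrate. Fluorescence change (340/450 nm) over 15 min at room temperature, normalized to controls, fitted to 4-parameter Hill.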

[10] = Primary qHTS for small molecule stabilizers of the endoplasmic reticulum resident proteome: Secreted ER Calcium Modulated Protein (SERCaMP) assay (AID 1508630); also: % is scaled to controls: 0 for no effect and ±100 for the full control effect
Method in brief: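 GLuc-SERCaMP-expressing SH-SY5Y cells, pretreated 16 h with compound, are challenged with thapsigargin to empty ER calcium stores; after 4 h, coelenterazine is added directly to the medium and luminescence is imaged.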

[11] = target: Glucocorticoid receptor (Homo sapiens) (UniProt P04150); experiment: GR-GFP Redistribution (AID 450;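 active = compounds whose dose series gives a full or clear partial fitted curve of increased nuclear translocation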; also: potency is read from the fitted curve at half-maximal effect); details: U2OS GR-GFP nuclear translocation, laser cytometry, 2 h
[12] = target: Cytochrome P450 2C9 (Homo sapiens) (UniProt P11712); experiment: qHTS Assay for Inhibitors and Substrates of Cytochrome P450 2C9 (AID 883); also: potency is read from the fitted curve at half-maximal effect; nearly all actives have a fitted effect of over 60% in size
Sequence of Cytochrome P450 2C9 (Homo sapiens) (P11712 whole entry, looked up): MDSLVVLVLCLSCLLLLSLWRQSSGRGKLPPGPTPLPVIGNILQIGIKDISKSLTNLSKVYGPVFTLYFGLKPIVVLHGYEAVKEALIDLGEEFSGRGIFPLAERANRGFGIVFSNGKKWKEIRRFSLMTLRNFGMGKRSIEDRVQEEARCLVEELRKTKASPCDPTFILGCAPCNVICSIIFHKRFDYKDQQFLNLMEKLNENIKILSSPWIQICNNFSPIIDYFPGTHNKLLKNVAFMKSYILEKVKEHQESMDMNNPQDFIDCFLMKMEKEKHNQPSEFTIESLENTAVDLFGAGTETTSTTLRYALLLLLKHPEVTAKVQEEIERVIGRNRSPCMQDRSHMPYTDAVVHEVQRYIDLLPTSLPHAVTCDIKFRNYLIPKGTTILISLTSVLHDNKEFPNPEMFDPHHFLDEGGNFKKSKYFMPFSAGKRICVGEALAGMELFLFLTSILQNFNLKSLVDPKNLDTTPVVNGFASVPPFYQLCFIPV
Method in brief: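 10nM CYP2C9 + 100uM Luciferin-H (=KM), 25mM KPO4; cpd 10 min 37C; NADPH regen, 60 min 37C; stop/detect with P450 Glo-Buffer 20 min; luminescence. Norm. to 57uM sulphaphenazole as full inhibition.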

[13] = target: Cytochrome P450 2C19 (Homo sapiens) (UniProt P33261); experiment: qHTS Assay for Inhibitors and Substrates of Cytochrome P450 2C19 (AID 899); also: potency is read from the fitted curve at half-maximal effect; nearly all actives have a fitted effect of over 60% in size
Sequence of Cytochrome P450 2C19 (Homo sapiens) (P33261 whole entry, looked up): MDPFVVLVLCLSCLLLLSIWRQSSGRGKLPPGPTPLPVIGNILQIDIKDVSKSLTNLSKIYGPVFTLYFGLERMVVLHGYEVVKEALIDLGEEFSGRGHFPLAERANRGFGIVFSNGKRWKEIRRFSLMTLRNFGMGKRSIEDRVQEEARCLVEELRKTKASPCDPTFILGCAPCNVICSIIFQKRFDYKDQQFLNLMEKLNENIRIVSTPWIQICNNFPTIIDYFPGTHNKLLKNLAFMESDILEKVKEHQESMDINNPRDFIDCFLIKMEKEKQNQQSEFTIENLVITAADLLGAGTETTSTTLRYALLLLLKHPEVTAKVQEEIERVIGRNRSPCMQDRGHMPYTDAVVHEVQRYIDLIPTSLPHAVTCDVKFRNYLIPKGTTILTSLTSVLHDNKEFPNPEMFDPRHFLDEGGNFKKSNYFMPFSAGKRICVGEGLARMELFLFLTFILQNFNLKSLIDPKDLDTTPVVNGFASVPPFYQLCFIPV
Method in brief: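 Luminescent read-out of luciferin formed from Luciferin-H EGE (10uM, equal to KM). Enzyme 5nM in 50mM KPO4; compound added, 10 min at 37C, then NADPH regenerating system for 60 min at 37C. Full inhibition defined by 57uM ketoconazole.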

[14] = measured here: cell count channel max response
[15] = measured here: lipid channel max response

CCS(=O)(=O)N(C)[C@@H]1c2cc(C#N)ccc2OC(C)(C)[C@H]1O
inactive: Potency [2] > 46 µM | Potency [3] | Potency [4] | Potency [5] | activity change, negative = inhibition [6] 2.68% and 2.28% | Potency [7] | Potency [8] | Potency [9] | Potency [10]
20 µM (active) and inactive: Potency [1]
22.1% and 18.9%: max response [6, 15]
17.8% and 15.2%: max response [6, 14]

N[C@H](C(=O)O)c1cccc(O)c1
24.7%: max response [6, 15]
12.7%: max response [6, 14]
inactive: Potency [11] > 46 µM | Potency [2] > 46 µM | Potency [3] | activity change, negative = inhibition [6] 7.87% | Potency [7] | Potency [8] | Potency [9] | Potency [10]

O=C1C(c2ccccn2)=[N+]([O-])c2ccccc21
20%: max response [6, 14]
22.9%: max response [6, 15]
inactive: Potency [11] > 46 µM | Potency [2] > 46 µM | Potency [3] | Potency [4] | activity change, negative = inhibition [6] 3.2% | Potency [8] | Potency [9] | Potency [10]
active: Potency [1] 0.158 µM

C[C@@](N)(C(=O)O)c1ccc(P(=O)(O)O)cc1
-4.21%: max response [6, 15]
0.435%: max response [6, 14]
inactive: Potency [11] > 46 µM | Potency [2] > 46 µM | Potency [3] | activity change, negative = inhibition [6] -5.17% | Potency [7] | Potency [8] | Potency [9] | Potency [10]

C[N+](C)(CCCCCC[N+](C)(C)CCCN1C(=O)c2ccccc2C1=O)CCCN1C(=O)c2ccccc2C1=O
inactive: Potency [11] > 46 µM | Potency [2] > 46 µM | Potency [3] | activity change, negative = inhibition [6] -4.59% | Potency [7] | Potency [8] | Potency [9] | Potency [10]
-18.6%: max response [6, 14]
-20.9%: max response [6, 15]

N[C@@H](C(=O)O)[C@H](CC(=O)O)c1ccc(Cl)cc1
-14.9%: max response [6, 14]
-17.6%: max response [6, 15]
inactive: Potency [1] | Potency [2] > 46 µM | Potency [3] | Potency [4] | activity change, negative = inhibition [6] -4.76% | Potency [8] | Potency [9] | Potency [10]

CCCn1c(=O)c2[nH]c(-c3ccc(OCC(=O)Nc4ccc(C(C)=O)cc4)cc3)nc2n(CCC)c1=O
inactive: Potency [11] > 46 µM | Potency [2] > 46 µM | Potency [3] | activity change, negative = inhibition [6] 5.04% | Potency [7] | Potency [8] | Potency [9] | Potency [10]
10.1%: max response [6, 15]
6.38%: max response [6, 14]

N[C@]1(C(=O)O)CCc2cc(P(=O)(O)O)ccc21
-7.84%: max response [6, 14]
-8.48%: max response [6, 15]
inactive: Potency [11] > 46 µM | Potency [2] > 46 µM | Potency [3] | activity change, negative = inhibition [6] -2.38% | Potency [7] | Potency [8] | Potency [9] | Potency [10]

CCCCCC(=O)O[C@H](CC(=O)O)C[N+](C)(C)C
inactive: Potency [11] > 46 µM | Potency [2] > 46 µM | Potency [3] | activity change, negative = inhibition [6] 1.82% | Potency [7] | Potency [8] | Potency [9] | Potency [10]
2.66%: max response [6, 15]
0.652%: max response [6, 14]

CC(C)SC(=N)N
inactive: Potency [11] > 46 µM | Potency [2] > 46 µM | Potency [3] | activity change, negative = inhibition [6] -0.874% | Potency [7] | Potency [8] | Potency [9] | Potency [10]
1.11%: max response [6, 14]
-3.81%: max response [6, 15]

CCCN=C(N)NCCC[C@H](N)C(=O)O
-18.5%: max response [6, 14]
inactive: Potency [11] > 46 µM | Potency [2] > 46 µM | Potency [3] | activity change, negative = inhibition [6] -1.86% | Potency [7] | Potency [8] | Potency [9] | Potency [10]
active: Potency [12] 3.98 µM | Potency [13] 2 µM
-20.5%: max response [6, 15]

NC(=O)CCCCn1ccc(NC(N)=NCC(F)(F)F)n1
inactive: Potency [11] > 46 µM | Potency [2] > 46 µM | Potency [3] | activity change, negative = inhibition [6] 1.74% | Potency [7] | Potency [8] | Potency [9] | Potency [10]
6.79%: max response [6, 15]
5.7%: max response [6, 14]

N[C@](CC1c2ccccc2Oc2ccccc21)(C(=O)O)[C@@H]1C[C@@H]1C(=O)O
inactive: Potency [2] > 46 µM | Potency [3] | Potency [4] | activity change, negative = inhibition [6] 5.89% | Potency [7] | Potency [8] | Potency [9] | Potency [10]
active: Potency [1] 31.6 µM
20%: max response [6, 15]
12.4%: max response [6, 14]

CCNC(=O)[C@H]1O[C@H](n2cnc3c(N)nc(NCCc4ccc(CCC(=O)O)cc4)nc32)[C@@H](O)[C@@H]1O
-14.7%: max response [6, 14]
-19.8%: max response [6, 15]
inactive: Potency [11] > 46 µM | Potency [2] > 46 µM | Potency [4] | activity change, negative = inhibition [6] -4.61% | Potency [7] | Potency [8] | Potency [9] | Potency [10]

c1ccc2oc(C3=NCCN3)cc2c1
-18.7%: max response [6, 15]
inactive: Potency [2] > 46 µM | Potency [3] | activity change, negative = inhibition [6] -5.14% | Potency [7] | Potency [8] | Potency [9] | Potency [10]
active: Potency [1] 5.01 µM
-13.1%: max response [6, 14]

NC1(C(=O)O)C[C@@H](C(=O)O)[C@H](C(=O)O)C1
18.3% and 11.3%: max response [6, 15]
8.99% and 4.7%: max response [6, 14]
active: Potency [13] 7.94 µM
inactive: Potency [11] > 46 µM | Potency [2] > 46 µM | Potency [3] | Potency [4] | activity change, negative = inhibition [6] 7.04% and 6.44% | Potency [7] | Potency [8] | Potency [9] | Potency [10]

Cc1o[nH]c(=O)c1CC[C@H](N)C(=O)O
-7.36%: max response [6, 14]
inactive: Potency [11] > 46 µM | Potency [2] > 46 µM | Potency [3] | Potency [4] | activity change, negative = inhibition [6] 4.78% | Potency [7] | Potency [8] | Potency [9] | Potency [10]
-2.41%: max response [6, 15]

O=C(O)/C=C1\CCCc2ccccc2[C@H]1O
25.8%: max response [6, 15]
inactive: Potency [11] > 46 µM | Potency [2] > 46 µM | Potency [3] | activity change, negative = inhibition [6] 4.3% | Potency [7] | Potency [8] | Potency [9] | Potency [10]
20.5%: max response [6, 14]
